CHRM1 agonist = human M1 muscarinic receptor agonists, primary screen, Fluo-8 calcium fluorescence, CHO-K1 cells, HTS | CHO-K1 hM1, agonist mode; 0% DMSO, 100% acetylcholine EC100 | activation, % at 3 µM | 0.33% of 360,000 active;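 active = activation above the run's mean compound activation plus 3 SD, cut at about 16% in these data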;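 also: peak over basal fluorescence ratio within a 140 s kinetic read after compound addition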
Myeloid diff 2 = induction of myeloid progenitor differentiation, primary screen, cell-based, flow cytometry, MLPCN library; ER-HoxA9 myeloid progenitors, lysozyme-GFP differentiation; 1% of 360,000 active; AID 624256, 2012; calls only at 10 µM;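 active = normalized GFP-positive differentiation at or above the plate's own cutoff, the solvent-only control mean plus 3 SD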;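 also: cells exposed to compound for four days before flow analysis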
SKN-1 inh = suppressors of acrylamide-induced Pgst-4::GFP reporter in worms, primary screen, SKN-1 inhibitor project, whole organism, uHTS, GFP/RFP fluorescence ratio, strain VP596 | 0.49% of 360,000 active | C. elegans VP596 Pgst-4::GFP/RFP ratio, 24 h | inhibition, % at 21.8 µM;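 active = interference check ratio from 0.5 to 1.5 plus GFP to RFP signal ratio inhibition reaching or exceeding a fixed threshold, cut at about 30% in these data, passing the limit was not always enough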
M1 antag = human M1 muscarinic receptor antagonists, primary screen, CHO-K1 cells, Fluo-8 calcium fluorescence, 1536-well; Muscarinic acetylcholine receptor M1 (Homo sapiens), P11229; CHO-K1 hM1, ACh EC80 antagonist; AID 588852, 2011; 1.3% of 360,000 active; inhibition, % at 3 µM;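 active = percent inhibition above its own plate's cutoff, namely the mean of that plate's compound wells plus 3 SD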;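 also: peak over basal fluorescence ratio during 140 s after agonist addition; 0% = ACh EC80 plus DMSO and 100% = DMSO alone without agonist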
CHRM1 PAM = human M1 muscarinic receptor positive allosteric modulators, primary screen, CHO-K1 cells, Fluo-8 calcium fluorescence, 1536-well | Muscarinic acetylcholine receptor M1 (Homo sapiens), P11229 | 0.088% of 360,000 active | CHO-K1 hM1, ACh EC20; 0% = ACh EC20, 100% = maximal ACh | activation, % at 3 µM; in the data active = activation above about 19%, passing the limit was not always enough
ATG4B inh = ATG4B protease inhibitors, primary screen, biochemical, fluorescence, uHTS | ATG4B cleavage of LC3-PLA2, NBD-HPC fluorescence, 1 h | 0.51% of 340,000 active | Cysteine protease ATG4B (Homo sapiens), Q9Y4P1 | AID 504462, 2011 | inhibition, % at 8.33 µM; in the data active = inhibition above about 40%
Target sequence (Q9Y4P1 whole entry, looked up): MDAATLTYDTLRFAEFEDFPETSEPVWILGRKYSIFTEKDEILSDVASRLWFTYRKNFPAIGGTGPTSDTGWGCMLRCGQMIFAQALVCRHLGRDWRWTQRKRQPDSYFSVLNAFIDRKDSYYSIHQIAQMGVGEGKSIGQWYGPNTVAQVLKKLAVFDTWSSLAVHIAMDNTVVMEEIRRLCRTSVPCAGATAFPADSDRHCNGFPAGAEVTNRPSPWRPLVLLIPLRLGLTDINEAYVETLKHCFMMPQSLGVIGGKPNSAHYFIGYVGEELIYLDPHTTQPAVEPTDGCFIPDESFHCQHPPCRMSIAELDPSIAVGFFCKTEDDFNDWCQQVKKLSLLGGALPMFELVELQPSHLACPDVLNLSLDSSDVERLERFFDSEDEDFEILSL
Myeloid diff = inducers of myeloid progenitor differentiation, confirmation, cell-based, GFP/Mac1 flow cytometry, cherry pick 01. shares compounds with Myeloid diff 2. ER-HoxA9 myeloid progenitors, GFP/Mac1 double-positive flow. calls only. 2% of 2,300 active. AID 651706, 2012;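 active = share of green or green-and-red cells above 9 and 9% in run 1 or 4 and 3% in run 2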
GFP autofluor = compound fluorescence in myeloid differentiation counter-screen; fluorescence response, % (test concentration not listed); shares compounds with Myeloid diff 2; 7.4% of 2,300 active; ER-HoxA9 myeloid progenitors, no estrogen, GFP autofluorescence flow cytometry; vehicle wells 0%, positive control 100%;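 active = over 5% cells positive for green fluorescent reporter, or over 2% positive for both it and APC stain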;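 also: range taken on the double positive population between DMSO and positive control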
Active calls of the source: *. Most compounds without a hit are left out; they make up all but 3.5% or so of the library.

`O=C(CSc1nc2ccccc2n1CC(=O)N1CCCC1)NCc1ccc2c(c1)OCO2` gave CHRM1 agonist -2, Myeloid diff 2 inactive, SKN-1 inh 13, M1 antag 2, CHRM1 PAM -8, ATG4B inh -10, Myeloid diff inactive and GFP autofluor 0.
Screening Cc1nn(CC(=O)NCCN2CCCCCC2)c(=O)c2nn(-c3ccccc3)c(C)c12 returned CHRM1 agonist -14, Myeloid diff 2 inactive, SKN-1 inh 20, M1 antag 24, CHRM1 PAM -26 and ATG4B inh 0.
For O=C(NCCc1ccccc1)c1cc(-c2ccccc2)c(N2CCOCC2)s1 the results were CHRM1 agonist 9, Myeloid diff 2 inactive, SKN-1 inh 13, M1 antag -1, CHRM1 PAM 11 and ATG4B inh 4.
For CC(C)(C)c1ccccc1NC(=O)c1cc(-c2ccncc2)nc2ccccc12 the results were CHRM1 agonist -4, Myeloid diff 2 inactive, SKN-1 inh 0, M1 antag 10, CHRM1 PAM -8, ATG4B inh -9, Myeloid diff inactive and GFP autofluor 0.
O=C(CN1C(=O)NC2(CCCCC2)C1=O)Nc1cccc(Cl)c1Cl was read as CHRM1 agonist -2, Myeloid diff 2 inactive, SKN-1 inh 12, M1 antag -4, CHRM1 PAM 9 and ATG4B inh -6.
CCN1CCCC1CNC(=O)Cn1cc(C)c(=O)[nH]c1=O (centres undefined) was read as CHRM1 agonist 1, Myeloid diff 2 inactive, SKN-1 inh 9, M1 antag -10 and CHRM1 PAM 14.
O=C(OCc1ccccc1)N1CCC2CC1c1cc(Cl)ccc12 (centres undefined) was read as CHRM1 agonist -5, Myeloid diff 2 inconclusive, SKN-1 inh -14, M1 antag 1, CHRM1 PAM -1, ATG4B inh 16, Myeloid diff inactive and GFP autofluor 0.
CC(NCc1cccs1)c1ccccc1 (centres undefined) was read as CHRM1 agonist -9, Myeloid diff 2 inactive, SKN-1 inh -6, M1 antag -2, CHRM1 PAM 5 and ATG4B inh 7.
CCN(c1ccccc1)S(=O)(=O)c1cccc(C(=O)N(C)CCOc2ccccc2)c1 was read as CHRM1 agonist 0, Myeloid diff 2 inactive, SKN-1 inh 0, M1 antag -9, CHRM1 PAM -1 and ATG4B inh -4.
`CCOc1cccc(-c2c(C(=O)N/N=C/c3sccc3C)nnn2-c2nonc2N)c1` gave CHRM1 agonist 1, Myeloid diff 2 inactive, SKN-1 inh 6, M1 antag -1, CHRM1 PAM 6 and ATG4B inh -9.
`Nc1ncnc2c1ncn2[C@@H]1O[C@H](CNCc2cccc(C#Cc3ccccc3)c2)[C@@H](O)[C@H]1O` gave CHRM1 agonist -5, Myeloid diff 2 inactive, SKN-1 inh 24, M1 antag -12, CHRM1 PAM 2 and ATG4B inh -10.
`CC(C)(C)C(=O)Nc1ccc(-c2cn3ccsc3n2)cc1` gave CHRM1 agonist -4, Myeloid diff 2 inactive, SKN-1 inh 6, M1 antag 3, CHRM1 PAM -3, ATG4B inh -9, Myeloid diff inactive and GFP autofluor 0.
NNc1nc2ccccc2nc1C(F)(F)F was read as CHRM1 agonist -7, Myeloid diff 2 inactive, SKN-1 inh 11, M1 antag 0, CHRM1 PAM 3 and ATG4B inh 2.
Screening Cc1c(OCC(=O)NCc2ccccn2)ccc2c(-c3ccccc3)cc(=O)oc12 returned CHRM1 agonist -3, Myeloid diff 2 active, SKN-1 inh 17, M1 antag -18, CHRM1 PAM 11, ATG4B inh -11, Myeloid diff inactive and GFP autofluor 0.
For C=CCn1c(C)c(C(C)=O)c(N2CCN(c3ccccc3)CC2)nc1=S the results were CHRM1 agonist -1, Myeloid diff 2 active, SKN-1 inh 18, M1 antag 89*, CHRM1 PAM -22, ATG4B inh 4, Myeloid diff inactive and GFP autofluor 2.
Screening O=c1[nH][nH]cc1C=Nc1cc(Cl)ccc1O returned CHRM1 agonist -6, Myeloid diff 2 inactive, SKN-1 inh -5, M1 antag -5, CHRM1 PAM 9, ATG4B inh -6, Myeloid diff inactive and GFP autofluor 0.
For COc1ccc(N2CCN(CNC(=O)c3ccccc3)CC2)cc1 the results were CHRM1 agonist 0, Myeloid diff 2 inactive, SKN-1 inh 3, M1 antag -25, CHRM1 PAM 21 and ATG4B inh 2.
Screening COc1cc2c(cc1OC)C(c1cc3ccccc3oc1=O)=NC(C)(C)C2 returned CHRM1 agonist -1, Myeloid diff 2 inactive, SKN-1 inh -4, M1 antag -6, CHRM1 PAM 6, ATG4B inh -2, Myeloid diff inactive and GFP autofluor 0.
Screening C[C@H](CO)N1C[C@H](C)[C@@H](CN(C)C(=O)Oc2ccccc2)OCc2cn(nn2)CCCC1=O returned CHRM1 agonist 1, Myeloid diff 2 inactive, SKN-1 inh -2, M1 antag -10, CHRM1 PAM 17, Myeloid diff inactive and GFP autofluor 0.
N#Cc1ccsc1NC(=O)C1CC(=O)N(Cc2ccccc2)C1 (centres undefined) was read as CHRM1 agonist -2, Myeloid diff 2 inactive, SKN-1 inh 13, M1 antag -10, CHRM1 PAM 2, ATG4B inh 1, Myeloid diff inactive and GFP autofluor 0.
`COc1ccc(NC(=O)CN(C)CC(=O)N2CCCCCC2)cc1` gave CHRM1 agonist -6, Myeloid diff 2 inactive, SKN-1 inh -16, M1 antag -18, CHRM1 PAM 17 and ATG4B inh 6.

Screening data (PubChem BioAssay)
